# ARNT TACC3 PPI – disruptors of ARNT/TACC3 protein interaction, primary screen, biochemical, AlphaScreen, single concentration; Transforming acidic coiled-coil-containing protein 3 (Homo sapiens), Q9Y6A5; AlphaScreen His-ARNT PAS-B/GST-TACC3 binding, luminescence; TACC3 fragment carries E629A point mutation; inhibition, % at 9.99 µM; hit rate 0.66% among 390,000;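 active means mean inhibition of replicates at least 50% and at least half of replicates each reaching 50%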;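 further: 0% = complete ARNT plus TACC3 wells and 100% = ARNT alone without TACC3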
# CASP6 VEID inh – human caspase-6 inhibitors, primary screen, biochemical, VEID-R110 fluorescence, single point, set 2; P55212; purified caspase-6, Z-VEID-R110 cleavage fluorescence; inhibition, % at 12.5 µM; hit rate 0.53% among 350,000;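 active means mean inhibition across replicates at least about 35%, with every replicate also reaching that limit, limit read from the data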;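 further: 0% = median of neutral control wells and 100% = no fluorescence left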
# NSD2 inh – NSD2 histone methyltransferase inhibitors, primary screen, biochemical, AlphaScreen, single concentration, set 2 | Histone-lysine N-methyltransferase NSD2 (Homo sapiens), O96028 | NSD2 peptide methylation, 120 min | inhibition, % at 12.5 µM | hit rate 0.54% among 310,000 | AID 743445, 2014; in the data active means inhibition above about 50%
# PfHsp90 yeast 2 – growth inhibition of PfHsp90-expressing yeast, primary screen, antimalarial PfHsp90 inhibitor project, S. cerevisiae, BacTiter-Glo luminescence, single point, set 2; BacTiter-Glo ATP, 48 h; yeast lacking PDR1 and PDR3 efflux regulators; AID 504621, 2011; hit rate 0.32% among 310,000; inhibition, % at 9.4 µM;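 active means every replicate shows inhibition above about 80%, whatever the replicate mean, limit read from the data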;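 further: 0% = DMSO neutral controls and 100% = 20 µM radicicol positive controls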
# SIRT5 inh – SIRT5 desuccinylase inhibitors, primary screen, biochemical, fluorescence imaging, single point, set 5 | AID 652115, 2013 | hit rate 1.1% among 330,000 | Purified SirT5, succinyl-peptide AMC, trypsin-coupled fluorescence | inhibition, % at 15 µM; in the data active means inhibition above about 15%
# * = called active by the depositor; x = no result shown. Most compounds without a hit are left out; they make up all but 2.1% or so of the library.
SMILES,ARNT TACC3 PPI,CASP6 VEID inh,NSD2 inh,PfHsp90 yeast 2,SIRT5 inh
COC(CN1CCc2c(C)nc3c(C#N)cnn3c21)OC,-2,-2,-4,8,17*
Cc1ccc(C(=O)OC(C)CN2CCN(C)CC2)cc1 (stereo unspecified),-3,0,-4,54,22*
CN(C)S(=O)(=O)c1cccc(NC(=O)COC(=O)c2ccc([N+](=O)[O-])o2)c1,64*,x,13,14,x
COc1cccc(C(NC(C)=O)c2ccc3cccnc3c2O)c1 (stereo unspecified),100*,2,x,13,-6
CO[C@@H]1CC[C@@H]2CCN(C)C(=O)[C@H](C)[C@H](OC)CN(C)C(=O)c3cc(C#N)ccc3OC[C@@H]1O2,-6,-154,x,x,0
Cn1cnc(CCNC(=O)C[C@@H]2CC[C@H]3[C@@H](COC[C@H](O)CN3C(=O)C3CCCC3)O2)c1,-4,1,x,x,-1
O=C1c2ccccc2C(=O)c2c(NCc3cccnc3)cccc21,6,x,1,11,x
CCCC#Cc1ccc2c(c1)[C@@H]1[C@@H](CCN1S(=O)(=O)c1ccccc1C)[C@@H](CO)N2,x,-1,x,x,18*
COc1cccc(CN2CCN(C(c3ccccc3)c3ccccc3)CC2)c1O,6,-4,1,12,16*
COCC(=O)N1CC2(C1)[C@H](c1ccccc1)[C@@H](CO)N2C(=O)c1ccncc1,x,-1,x,x,-1
O=S(=O)(c1ccc(F)cc1)N1CCCCN2[C@H](C1)[C@H](c1ccc(C#CC3CCCC3)cc1)[C@@H]2CO,0,0,x,x,18*
CC(=O)N1[C@@H]2c3ccc(-c4ccccc4)c(=O)n3C[C@H]1[C@H](CO)[C@H]2C(=O)Nc1ccccc1,18,-3,x,x,-7
CCOc1ccc(N2C(=O)/C(=C\c3ccccc3OC)S(=O)(=O)C2c2cccc([N+](=O)[O-])c2)cc1 (stereo unspecified),-16,x,-1,110*,x
COc1ccccc1S(=O)(=O)N[C@@H]1CC[C@@H](CC(=O)NCc2cccc(F)c2)O[C@H]1CO,-6,-2,x,x,2
Cc1ccc(S(=O)(=O)CCC(=O)NC2CCCCC2)cc1,-8,9,0,-5,-3
COc1cccc(CN2[C@@H](CO)[C@@H](c3ccccc3)C23CN(C(=O)C2CCOCC2)C3)c1,x,-1,x,x,-1
C[C@H]1CN([C@@H](C)CO)C(=O)c2c(c3ccccc3n2C)-c2ccccc2CO[C@H]1CN(C)Cc1cccc2c1OCCCO2,x,-1,x,x,21*
O=C(NCc1cccnc1)c1ccc(Cn2c(=S)[nH]c3ccc(Br)cc3c2=O)cc1,-6,-5,0,-25,16*
C[C@H](CO)N1C[C@H](C)[C@H](CN(C)S(=O)(=O)c2cccs2)Oc2ncccc2C1=O,-1,0,x,x,11
C[C@H]1CN([C@@H](C)CO)C(=O)c2c(c3ccccc3n2C)-c2ccccc2CO[C@@H]1CN(C)Cc1cccc2c1OCCCO2,x,-1,x,x,19*
C[C@@H]1CN([C@@H](C)CO)C(=O)c2c(c3ccccc3n2C)-c2ccccc2CO[C@H]1CN(C)Cc1cccc(C(=O)Nc2ccccc2N)c1,x,1,x,x,17*
CC1CCCCC12NC(=O)N(CC(=O)NCc1ccccc1)C2=O (stereo unspecified),-5,0,-1,x,-1
O=C(Nc1ccccc1)[C@@H]1[C@@H](CO)[C@@H]2Cn3c(cccc3=O)[C@@H]2N1CC1CC1,-9,-6,x,x,16*
COc1ccc(S(=O)(=O)N2CCCCN3[C@H](CO)[C@@H](c4ccc(C#CC(C)C)cc4)[C@@H]3C2)cc1,5,-2,x,x,12
Cc1ccc(O)c(-c2cc(-c3cccc(Br)c3)n[nH]2)c1,-3,2,-1,105*,1
O=C1/C(=C/c2cccnc2)Oc2cc(OS(=O)(=O)c3ccc(F)cc3)ccc21,60*,-3,4,x,-2
COc1cccc(C(=O)Nc2ccc3c(c2)C(=O)N(C)C[C@H](OC)[C@@H](C)CN(CCc2ccccc2)[C@@H](C)CO3)c1,-2,x,x,x,18*

# Bioassay records from PubChem.
